According to PubChem BioAssay AID2094 (Broad Institute, 2009):
Hit rate of the full screen: of about 300,000 compounds, about 1,200 (0.4%) were called active. Cut-off read from the data, not from the text of the source: active = activity change below about -75% (passing the limit was not always enough); inconclusive = no clear call, values can overlap the other calls. Many of the other results were omitted from the sample, so actives are more common in it than they were.

Assay: modulation of AI-2 quorum-sensing luminescence – JMH597 strain, luminescence/OD600 ratio, primary screen (AID 2094);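 note: luminescence divided by OD600 gain over 9 h not by final OD600 alone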
Conditions: Vibrio harveyi JMH597 AI-2 luminescence/OD600 ratio, 9 h; at 7.5 µM; active compounds read low; 0 = neutral-control median; strain lacks LuxN and CqsS sensors

Row | SMILES | activity change
1 | Cc1c(NC(=O)C(C)OC(=O)c2c3c(nc4ccccc24)CCC(C)C3)c(=O)n(-c2ccccc2)n1C (centres undefined) | 5.39% (inactive)
2 | C/C(=N\NC(=O)c1ccc(C)cc1)C1C(=O)c2ccccc2C1=O | 17% (inactive)
3 | Cc1ccsc1C(=O)OCC(=O)c1cc2ccccc2o1 | -88.1% (active)
4 | Cn1ccc(=NC=C(C#N)C#N)c2ccccc21 | 22.8% (inactive)
5 | Cc1ccc(NC(=O)C2CC2c2ccccc2)cc1 (centres undefined) | -86.2% (active)
6 | S=C(NCc1ccc(Cl)cc1)NC12CC3CC(CC(C3)C1)C2 | -20.7% (inactive)
7 | COc1ccc(-c2nn(-c3ccccc3)cc2/C=C\C(=O)Nc2ccc(C(=O)O)cc2)cc1 | 21.3% (inactive)
8 | COc1ccc(C(=O)NNC(=S)NC(=O)c2ccccc2[N+](=O)[O-])cc1 | 34.4% (inactive)
9 | COc1cc(C(=O)OCC(=O)NC(C)CCc2ccccc2)cc(OC)c1OC (centres undefined) | 17.1% (inactive)
10 | Cn1nnnc1SCC(=O)Nc1nc2ccccc2s1 | 32.4% (inactive)
11 | COc1ccccc1C(=O)N1C(CC(=O)Nc2ccccc2C)C(=O)NC2CCCCC21 (centres undefined) | 6.5% (inactive)
12 | N/C(=N\OC(=O)CCc1ccccc1)c1ccc(Cl)cc1 | 7.92% (inactive)
13 | CC(OC(=O)CNS(=O)(=O)/C=C/c1ccccc1)C(=O)Nc1ccc(S(=O)(=O)N2CCCC2)cc1 (centres undefined) | 11.2% (inactive)
14 | O=C1CCCc2nn(-c3ccccc3)nc21 | 8.67% (inactive)
15 | Cc1csc(=O)n1CC(=O)OCC(=O)N(CC(C)C)c1c(N)n(Cc2ccccc2)c(=O)[nH]c1=O | 6.79% (inactive)
16 | Cc1ccc(C2CC2C(=O)NN)cc1 (centres undefined) | 19.8% (inactive)
17 | Cc1cc(C)c2nc(-c3cccnc3)cc(C(=O)Nc3ccc(S(=O)(=O)Nc4onc(C)c4C)cc3)c2c1 | 39.3% (inactive)
18 | COc1ccc(Cc2nnc(N/N=C/c3ccccc3O)[nH]c2=O)cc1OC | -86.4% (active)
19 | O=C(c1ccc(-c2ccccc2)cc1)C1CCCN(C(=O)c2cncs2)C1 (centres undefined) | -77.4% (active)
20 | O=C(COc1cccc2c1CCNC2=O)NC1CCCCC1 | 2.05% (inactive)
21 | Cc1cccc(C)c1N1CCN(S(=O)(=O)N2CCOCC2)CC1 | 0.226% (inactive)
22 | NC(=O)c1ccc(-c2csnn2)cc1 | -13% (inactive)

Row | SMILES | activity change
23 | O=C(/C=C\c1cn(-c2ccccc2)nc1-c1cccs1)N1CCOCC1 | 28.5% (inactive)
24 | O=C(Nc1ccccc1Cl)/C(Cl)=C(\Cl)S(=O)c1ccccc1 (centres undefined) | -84.8% (active)
25 | O=C(Nc1ccccc1F)c1ccc2c(c1)OCO2 | -3.7% (inactive)
26 | O=C(/C=C/c1ccc2c(c1)OCO2)NCc1cn2cc(Cl)ccc2n1 | 2.46% (inactive)
27 | CCc1cccc(NC(=O)CCCN2C(=O)C(c3ccccc3)Oc3cccnc32)c1 (centres undefined) | 34.6% (inactive)
28 | CC(=O)N1c2ccc(S(=O)(=O)N3CCC(C(=O)NC4CCCC(C)C4C)CC3)cc2CC1C (centres undefined) | 26.4% (inactive)
29 | COc1ccc(Cc2nc3ccc(C(=O)N4CCC(N(C)C)C4)cc3o2)cc1 (centres undefined) | -2.62% (inactive)
30 | Cc1ccc(C(=O)O)cc1N1C(=O)CCCC1=O | 28.2% (inactive)
31 | Cc1cc(C)nc(N/N=C/c2ccc([N+](=O)[O-])o2)n1 | -83.7% (active)
32 | CC1COc2ccccc2N1C(=O)c1ccc(F)cc1 (centres undefined) | 25.4% (inactive)
33 | CCC(NC(=O)c1cc(COc2ccc(F)c(F)c2)on1)c1ccncc1 (centres undefined) | 14% (inactive)
34 | O=C(Cc1ccc(F)cc1)N/N=C/c1ccc2c(c1)OCO2 | 14.4% (inactive)
35 | CCNC(=O)N1CCCC(C(=O)c2ccc(-c3ccccc3)cc2)C1 (centres undefined) | -9.07% (inactive)
36 | Cn1c(N)c(C(=O)COC(=O)C23CC4CC(CC(C4)C2)C3)c(=O)n(C)c1=O | 12.7% (inactive)
37 | O=C(COC(=O)C1CCCCC1)Nc1ccc([N+](=O)[O-])cc1 | -83.6% (active)
38 | COC(=O)c1ccc(CSc2nncn2N)cc1 | 26.7% (inactive)
39 | CCOC(=O)c1cn(Cc2cccc(C)c2)nn1 | 13.8% (inactive)
40 | O=C(CC1SCCNC1=O)Nc1ccc(Cl)c(Cl)c1 (centres undefined) | -87.7% (active)
41 | Cc1ccc(OCc2cc(C(=O)N(C)CCc3ccccc3)no2)cc1C | 36% (inactive)
42 | COc1ccc(C(=O)NNC(=S)NC(=O)c2ccccc2)cc1 | -106% (active)
43 | C=C(C)c1cccc(C(C)(C)NC(=O)NC2CCCC2)c1 | 1.39% (inactive)
44 | CC(=O)Oc1ccc2c(=O)oc(-c3ccc([N+](=O)[O-])cc3)nc2c1 | 9.78% (inactive)

Row | SMILES | activity change
45 | CCCc1ccc(OCCNC(=O)c2ccco2)cc1 | -83.3% (active)
46 | C/C(CC1CC(C)(C)OC1=O)=N/Nc1nc(-c2ccccc2)cs1 (centres undefined) | 26.9% (inactive)
47 | CCOc1ccc(/C=N\NC(=O)c2c(C)nc3cc(C)ccn23)cc1 | 2.9% (inactive)
48 | CCOC(=O)N1CCN(S(=O)(=O)c2ccc(Br)cc2)CC1 | 14.3% (inactive)
49 | Cc1ccc(N2CCN(S(=O)(=O)N(C)C)CC2)cc1Cl | 10.7% (inactive)
50 | Cc1ccc(C(=O)N2CCN(S(=O)(=O)N3CCOCC3)CC2)cc1 | 14.3% (inactive)
51 | Cc1cc(S(=O)(=O)N2CCOCC2)ccc1OCC(=O)N1CCOCC1 | 18.8% (inactive)
52 | COc1ccc(C2N=C(N)N=C(N)N2c2ccccc2)cc1OC (centres undefined) | 19.2% (inactive)
53 | CC1(C)C/C(=N/Nc2ccc([N+](=O)[O-])cc2[N+](=O)[O-])C(C)(C)O1 | 18.5% (inactive)
54 | Cc1cc(CN(C)C(=O)c2cc(COc3ccc(C)c(C)c3)on2)n[nH]1 | -90.7% (active)
55 | COc1ccc(-c2cc(C(=O)N(C)CC(=O)Nc3ccccc3Cl)c3ccccc3n2)cc1OC | 20% (inactive)
56 | O=C(Nc1ccc(F)c(Cl)c1)C1CCN(S(=O)(=O)c2cccnc2)CC1 | -93.8% (active)
57 | CCCCCCC12CCC(C(=O)O)(CC1)CC2 | 24.4% (inactive)
58 | O=C(/C=C/c1ccc(F)cc1)NCCNC(=O)/C=C/c1ccc(F)cc1 | 20.3% (inactive)
59 | CC(=O)NC(CC(=O)Nc1cccc(S(=O)(=O)N2CCCC2)c1)c1ccccc1 (centres undefined) | 3.39% (inactive)
60 | Cc1ccc(/C=C/C(=O)Nc2ccc([N+](=O)[O-])c(NC(=O)/C=C/c3ccc(C)o3)c2)o1 | 34.4% (inactive)
61 | COc1ccc(NC(=O)[C@H](NC(=O)[C@@H]2Cc3ccccc3CN2)c2ccccc2)cc1 | 13.8% (inactive)
62 | CC(=O)c1ccc(S(=O)(=O)N(C)CCCC(=O)N(C)Cc2ccccc2F)cc1 | 21.5% (inactive)
63 | CCNc1nc(NC(C)C)nc(OCCOC(=O)c2ccccc2)n1 | 23.7% (inactive)
64 | O=C(Cc1ccc2c(c1)CCCC2)Nc1ccccc1Cl | -3.68% (inactive)
